Records with an inconclusive call do not appear. Calls of active or inactive are those of the source. Unless noted, the call rests on the fitted dose curve.
How the values were obtained:
[1] = Nuclear factor erythroid 2-related factor 2/antioxidant responsive element (Nrf2/ARE) small molecule agonists: qHTS cell viability counter screen in human keratinocytes (AID 1919968; active means well fitted curve in the direction sought with a large enough effect in the repeat runs; an effect the other way counts as inactive or inconclusive; further: nearly all actives have a fitted effect of over 55% in size; further: potency means the concentration at half of the fitted maximal effect)
How it was run: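 Measured as CellTiter-Fluor fluorescence, this readout tracks cytotoxicity in the same wells as the ARE-luciferase screen. HaCaT reporter cells (1,500/well) received compounds after a 5 h pre-incubation and were exposed for 23 h.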

[2] = Nuclear factor erythroid 2-related factor 2/antioxidant responsive element (Nrf2/ARE) small molecule agonists: luciferase reporter gene qHTS assay in human keratinocytes (AID 1919969); further: nearly all actives have a fitted effect of over 35% in size; further: potency means the concentration at half of the fitted maximal effect
[3] = biological target: Gonadotropin-releasing hormone receptor (Homo sapiens) (UniProt P30968); assay: Human gonadotropin-releasing hormone receptor (GnRHR) small molecule agonists, calcium flux assay in GnRHR-HEK293 cells (AID 1920063); further: nearly all actives have a fitted effect of over 35% in size
How it was run: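 Fluorescence kinetics (480 nm excitation, 540 nm emission; 3 min, 1 s steps) report calcium mobilisation in human GnRHR-HEK293 cells in agonist mode. Dye incubation: 1 h, 37 C.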

[4] = biological target: KiSS-1 receptor (Homo sapiens) (UniProt Q969F8); assay: Human kisspeptin (KISS1R) small molecule agonists, calcium flux assay in KISS1R-HEK293 cells (AID 1920064; active means well fitted curve in the direction sought with a large enough effect in the repeat runs; an effect the other way counts as inactive or inconclusive)
How it was run: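 Measures KISS1R agonism through calcium-sensitive dye fluorescence in stably transfected HEK293 cells, read for 3 min after pin-tool compound delivery; 15-point titrations in triplicate.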

[5] = G protein-coupled receptor (GPCR) small molecule agonists, calcium flux assay: HEK293 wild type cell line counter screen (AID 1920065)
How it was run: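 Readout: fluorescence at 480 nm excitation/540 nm emission, sampled at 1 s intervals for 3 min. Cells had been cultured 18 h, then dye-loaded 1 h at 37 C before compound or ATP addition.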

[6] = p53 small molecule agonists, cell-based qHTS assay with human liver microsomes (AID 1963577)
How it was run: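 Cells carrying a p53-responsive bla reporter were rested 5 h (37 C, 5% CO2) before compound transfer. Human liver microsomes plus NADPH, 0.5 mg/mL final apiece, supplied metabolism during the 16 h 37 C exposure.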

[7] = p53 small molecule agonists, cell-based qHTS assay with rat liver microsomes (AID 1963578)
How it was run: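 Fluorescence from a beta-lactamase reporter under a p53 response element was measured after cells had been incubated 16 h at 37 C with test compound and rat liver microsomes plus NADPH (0.5 mg/mL final each).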

[8] = p53 small molecule agonists, cell-based qHTS assay with human liver microsomes: qHTS cell viability counter screen (AID 1963579); further: nearly all actives have a fitted effect of over 45% in size
How it was run: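 Seed p53RE-bla cells at 4,000 per well; incubate 5 h at 37 C; add compound, human liver microsomes and NADPH; incubate 16 h at 37 C; add CellTiter-Glo; after 30 min at room temperature, read luminescence.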

[9] = p53 small molecule agonists, cell-based qHTS assay with rat liver microsomes: qHTS cell viability counter screen (AID 1963580); further: nearly all actives have a fitted effect of over 45% in size
How it was run: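 In HCT-116 cells carrying a p53 response element-bla reporter, compounds were metabolically activated in situ by rat liver microsomes with NADPH over 16 h. Cell ATP content then served as the cytotoxicity measure.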

[10] = p53 small molecule agonists, cell-based qHTS assay: qHTS cell viability counter screen (AID 1963581); further: nearly all actives have a fitted effect of over 45% in size
How it was run: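 In the same plates used for the p53 bla reporter, HCT-116 cells given compounds for 16 h at 37 C received CellTiter-Glo; luminescence was recorded 30 min later at room temperature.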

[11] = biological target: 5-hydroxytryptamine receptor 2A (Homo sapiens) (UniProt P28223); assay: 5-hydroxytryptamine receptor 2A (HTR2A) small molecule agonists, cell-based qHTS assay (AID 1963587); further: nearly all actives have a fitted effect of over 30% in size
How it was run: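 HTR2A-CHO cells, plated 18 h at 37 C/5% CO2, dye-loaded 1 h at 37 C; compounds in DMSO added by pin tool (agonist mode). Intracellular calcium flux read as kinetic fluorescence on FDSS over 2 min at 1 s intervals.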

[12] = biological target: Muscarinic acetylcholine receptor M1 (Homo sapiens) (UniProt P11229); assay: Cholinergic receptor muscarinic 1 (CHRM1) small molecule antagonists, cell-based qHTS assay (AID 1963588); further: nearly all actives have a fitted effect of over 40% in size
How it was run: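 CHRM1-CHO calcium-flux assay, antagonist mode. Cells were seeded 18 h, dye-loaded 1 h at 37 C and given compound for 5 min at RT, then acetylcholine was added at 50nM. FDSS fluorescence was read 3 min; 15 concentrations, three runs.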

[13] = biological target: Muscarinic acetylcholine receptor M1 (Homo sapiens) (UniProt P11229); assay: Cholinergic receptor muscarinic 1 (CHRM1) small molecule agonists, cell-based qHTS assay (AID 1963589); further: nearly all actives have a fitted effect of over 35% in size
How it was run: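 Each compound was tested at 15 concentrations across three independent runs on dye-loaded CHO cells stably expressing human CHRM1, reading intracellular calcium fluorescence kinetically at 1 sec intervals.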

[14] = cAMP Responsive Elements (CRE) small molecule antagonists, cell-based qHTS assay (AID 1963591; active means well fitted inhibition curve with a large enough effect in the signal ratio in the repeat runs, not every such curve was filed as active; the % refers to the signal ratio; further: potency means the concentration at half of the fitted maximal effect)
How it was run: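 Inhibition of NKH477-driven (0.25 uM final) CRE-beta-lactamase signal in HEK293T cells, 3 h compound exposure at 37 °C, detected by FRET substrate fluorescence.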

[15] = biological target: Beta-2 adrenergic receptor (Homo sapiens) (UniProt P07550); assay: Adrenergic beta2 receptor (ADRB2) small molecule agonists, cell-based qHTS assay (AID 1963593);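 further: CHO cells stably overexpressing human ADRB2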
How it was run: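 CHO cells stably over-expressing ADRB2 were plated overnight at 37C, then dosed with compounds plus a stimulation mix containing 100uM IBMX and 25uM Ro-20-1724 for 0.5hr at room temperature. cAMP was measured by HTRF competition, 1hr.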

[16] = biological target: D(2) dopamine receptor (Homo sapiens) (UniProt P14416); assay: Dopamine D2 receptor (DRD2) small molecule antagonists, cell-based qHTS assay (AID 1963595; active means well fitted inhibition curve with a large enough effect in the signal ratio in the repeat runs, with a control signal flat; the % refers to the signal ratio)
How it was run: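 HEK293 cells stably expressing DRD2, preincubated with 0.1 mM Ro20-1724 and compounds 10 min, were stimulated with 200 nM NKH477 plus 12 nM quinpirole for 30 min at room temperature; cAMP measured by HTRF (665/620 nm).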

[17] = biological target: 5-hydroxytryptamine receptor 2A (Homo sapiens) (UniProt P28223); assay: 5-hydroxytryptamine receptor 2A (HTR2A) small molecule antagonists, cell-based qHTS assay (AID 1963586); further: nearly all actives have a fitted effect of over 45% in size
How it was run: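 Antagonist-mode intracellular calcium assay: DOI (4 nM) added after 5 min compound pre-incubation at room temperature to dye-loaded HTR2A-CHO cells. Fluorescence followed for 3 min, sampled every second.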

[18] = biological target: Beta-2 adrenergic receptor (Homo sapiens) (UniProt P07550); assay: Adrenergic beta2 receptor (ADRB2) small molecule antagonists, cell-based qHTS assay (AID 1963592); further: series mostly up to about 92 µM; nearly all actives have a fitted effect of over 50% in size
How it was run: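 Cells (CHO, stable ADRB2 overexpression) incubated 18-20hr at 37C; compounds added from DMSO; agonist mix (1nM isoproterenol, 100uM IBMX, 25uM Ro-20-1724) added; 0.5hr RT; d2-cAMP and anti-cAMP-cryptate added; 1hr RT; 665/615 nm read.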

[19] = biological target: D(2) dopamine receptor (Homo sapiens) (UniProt P14416); assay: Dopamine D2 receptor (DRD2) small molecule agonists, cell-based qHTS assay (AID 1963594); further: nearly all actives have a fitted effect of over 35% in size
How it was run: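 HEK293 cells stably expressing DRD2 were cultured 24 h at 37 C, then given Ro20-1724 (0.1 mM final) and compounds for 10 min at room temperature. NKH477 (200nM) was then added for 30 min. cAMP was read by HTRF.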

[20] = cAMP Responsive Elements (CRE) small molecule agonists, cell-based qHTS assay (AID 1963590)
How it was run: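 Cell line: CRE-bla HEK 293T; medium DMEM/10% dialyzed FBS/0.1 mM NEAA/1 mM pyruvate/25 mM HEPES; 3 h compound exposure; beta-lactamase FRET readout after 2 h substrate loading at RT.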

Measured: Potency

Sequence of 5-hydroxytryptamine receptor 2A (Homo sapiens) (P28223 whole entry, looked up): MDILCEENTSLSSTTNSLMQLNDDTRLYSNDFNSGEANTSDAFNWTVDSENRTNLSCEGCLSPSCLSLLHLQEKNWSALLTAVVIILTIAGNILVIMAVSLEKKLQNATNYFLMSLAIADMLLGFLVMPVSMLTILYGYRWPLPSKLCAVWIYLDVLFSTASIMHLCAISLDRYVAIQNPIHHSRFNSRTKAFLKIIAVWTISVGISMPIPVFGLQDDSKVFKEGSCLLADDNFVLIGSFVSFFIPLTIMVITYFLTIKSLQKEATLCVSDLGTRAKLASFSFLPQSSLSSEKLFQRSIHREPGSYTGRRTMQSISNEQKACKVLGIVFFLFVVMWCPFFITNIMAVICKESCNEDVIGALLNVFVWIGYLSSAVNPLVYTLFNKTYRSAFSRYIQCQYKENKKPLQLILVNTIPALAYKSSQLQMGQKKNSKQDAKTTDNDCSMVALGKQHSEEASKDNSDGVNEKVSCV
Sequence of Gonadotropin-releasing hormone receptor (Homo sapiens) (P30968 whole entry, looked up): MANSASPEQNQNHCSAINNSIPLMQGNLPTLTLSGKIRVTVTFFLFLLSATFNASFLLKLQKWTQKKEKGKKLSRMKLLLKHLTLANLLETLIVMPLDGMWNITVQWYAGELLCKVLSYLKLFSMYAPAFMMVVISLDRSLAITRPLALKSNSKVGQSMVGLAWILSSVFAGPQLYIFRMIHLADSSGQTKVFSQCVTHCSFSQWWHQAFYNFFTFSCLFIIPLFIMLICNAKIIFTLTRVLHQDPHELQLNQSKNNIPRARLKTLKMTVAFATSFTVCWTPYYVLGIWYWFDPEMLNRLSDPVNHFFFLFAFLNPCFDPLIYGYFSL
Sequence of KiSS-1 receptor (Homo sapiens) (Q969F8 whole entry, looked up): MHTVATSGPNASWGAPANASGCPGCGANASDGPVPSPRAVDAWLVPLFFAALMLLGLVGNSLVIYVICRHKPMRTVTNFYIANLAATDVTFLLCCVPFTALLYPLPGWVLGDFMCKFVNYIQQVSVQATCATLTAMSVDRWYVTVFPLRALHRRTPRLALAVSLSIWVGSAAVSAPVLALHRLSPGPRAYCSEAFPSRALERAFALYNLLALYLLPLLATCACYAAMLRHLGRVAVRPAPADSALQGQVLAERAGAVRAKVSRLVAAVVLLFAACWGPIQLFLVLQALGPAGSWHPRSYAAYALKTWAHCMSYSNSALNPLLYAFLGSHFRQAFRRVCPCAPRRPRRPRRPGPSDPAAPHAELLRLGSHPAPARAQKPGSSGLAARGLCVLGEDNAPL
Sequence of D(2) dopamine receptor (Homo sapiens) (P14416 whole entry, looked up): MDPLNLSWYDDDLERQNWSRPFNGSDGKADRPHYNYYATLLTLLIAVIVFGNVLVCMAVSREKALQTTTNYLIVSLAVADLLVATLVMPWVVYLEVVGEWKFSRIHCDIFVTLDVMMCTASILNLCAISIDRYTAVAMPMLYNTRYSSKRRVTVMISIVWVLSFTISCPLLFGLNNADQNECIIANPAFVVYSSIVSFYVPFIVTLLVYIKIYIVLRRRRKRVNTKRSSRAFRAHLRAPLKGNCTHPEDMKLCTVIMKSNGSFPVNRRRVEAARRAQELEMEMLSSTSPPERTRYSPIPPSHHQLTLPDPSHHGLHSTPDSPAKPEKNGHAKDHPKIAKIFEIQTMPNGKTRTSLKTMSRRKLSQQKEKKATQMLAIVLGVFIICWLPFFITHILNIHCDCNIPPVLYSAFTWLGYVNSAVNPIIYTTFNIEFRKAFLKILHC
Sequence of Muscarinic acetylcholine receptor M1 (Homo sapiens) (P11229 whole entry, looked up): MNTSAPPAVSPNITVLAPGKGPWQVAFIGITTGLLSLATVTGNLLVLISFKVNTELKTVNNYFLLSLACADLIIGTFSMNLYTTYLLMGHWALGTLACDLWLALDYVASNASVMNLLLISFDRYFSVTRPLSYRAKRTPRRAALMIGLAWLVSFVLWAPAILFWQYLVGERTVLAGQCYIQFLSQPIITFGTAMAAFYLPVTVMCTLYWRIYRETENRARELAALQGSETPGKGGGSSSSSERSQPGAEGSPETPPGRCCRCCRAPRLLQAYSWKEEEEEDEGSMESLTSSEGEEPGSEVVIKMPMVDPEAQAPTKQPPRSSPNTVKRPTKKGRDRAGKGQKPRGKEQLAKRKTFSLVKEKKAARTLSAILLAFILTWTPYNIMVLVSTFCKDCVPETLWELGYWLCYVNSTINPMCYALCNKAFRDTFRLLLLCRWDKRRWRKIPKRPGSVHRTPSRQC
Sequence of Beta-2 adrenergic receptor (Homo sapiens) (P07550 whole entry, looked up): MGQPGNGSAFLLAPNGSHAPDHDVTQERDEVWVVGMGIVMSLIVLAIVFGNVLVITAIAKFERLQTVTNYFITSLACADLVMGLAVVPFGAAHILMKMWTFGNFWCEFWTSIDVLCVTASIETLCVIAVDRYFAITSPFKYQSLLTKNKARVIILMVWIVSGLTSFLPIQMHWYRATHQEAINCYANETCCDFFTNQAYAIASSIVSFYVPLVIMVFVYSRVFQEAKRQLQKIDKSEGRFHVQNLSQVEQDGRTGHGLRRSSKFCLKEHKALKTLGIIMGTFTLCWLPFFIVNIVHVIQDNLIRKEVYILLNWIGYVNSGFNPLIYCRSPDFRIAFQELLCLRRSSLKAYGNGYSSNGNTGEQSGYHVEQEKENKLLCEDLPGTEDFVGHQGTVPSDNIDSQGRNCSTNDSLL

CCN(C(=O)c1cc(C)cc(OC[C@H](C)Nc2ccncc2)c1)C(C)C
active: [14] 21.4 µM
not listed: [17] | [18] | [19] | [20]
inactive: all other assays above

CCn1nc(Cc2ccccc2)cc1C1CCN(C[C@H]2C[C@H](N(C)[C@@H](C(=O)O)C(C)C)C[C@@H]2c2cccc(F)c2)CC1
not listed: [13] | [14] | [15] | [20]
inactive: all other assays above

CC1=C(C)C(=O)C(CCCCC#CCCCC#CCO)=C(C)C1=O
active: [2] 29.8 µM
not listed: [12] | [15] | [20]
inactive: all other assays above

Nc1cc(C(F)(F)F)ccc1S
active: [1] 26.6 µM | [2] 13.3 µM
not listed: [12] | [14] | [16] | [20]
inactive: all other assays above

C=COCC1CCC(CO)CC1 (centres undefined)
not listed: [11] | [14] | [15]
inactive: all other assays above

CCCCCCc1ccc(N)cc1
active: [2] 27.3 µM
not listed: [13] | [14] | [18] | [20]
inactive: all other assays above

Nc1cc(Cl)c(O)c(Cl)c1
active: [2] 54.5 µM
not listed: [12] | [14] | [15] | [16] | [18] | [20]
inactive: all other assays above

CC1(C)S[C@@H]2[C@H](N=CN3CCCCCC3)C(=O)N2[C@H]1C(=O)O
not listed: [11] | [12] | [15]
inactive: all other assays above
